Target: NDE1
Assay: pooled miR-30 sensor sort-seq; sequence = guide strand
Conditions: shRNA
Note: reference of the scale not given here.

Point of comparison: TTCTCGGAGTTCCTCTTGCGTA, sensor-assay potency score (higher = more potent) -1.4. Against it:
- TTTTCGGACAGGAGGTCTCTGT — higher, -0.635
- TCTGTTTGTAGGTCATCGCCAG — higher, -0.347
- TCTTCGAGAGACATGATCGTGG — higher, -0.394
- TTCAATTTGTTGCAGCTGCGTC — higher, -0.561
- TCTCTGAACAGATTCCAGGAGA — higher, -0.696
- TTGCTTGCTCCAGCTCTCTGAT — higher, -1.21
- TTGATTTGGACAACCAGCGGCA — higher, -0.226
- TTAAACTTGAGCTGGGTCCTCG — higher, -0.477
- TTCAGCTTCATATTCTCGGCTT — higher, 0.137
- TTTGCTTGCTCCAGCTCTCTGA — higher, -0.321

Target: NDUFA7
Assay: as above
Conditions: shRNA

Point of comparison: TCTCAGTGGCAGCTACAGCAGA, sensor-assay potency score (higher = more potent) -0.927. Against it:
- ATTGTTGGAGAGCTTGTGGCTA — higher, -0.402
- TTGTGGCTAGGACCCACAGGGA — lower, -1.83
- TCTCCTGGTAGCGTAGCTGCAG — lower, -1.09
- TTGTTGGAGAGCTTGTGGCTAG — higher, -0.163
- AATTAGGTCACATTCTCCCTGG — higher, -0.0171
- TCGCTTGGAGATCTCCTGGTAG — higher, -0.223
- TTCGCTTGGAGATCTCCTGGTA — higher, 0.453
- AGGAGCTGGAGTCACCGCCTTC — lower, -1.6
- TAAAACTAGAAGTGATACCTGA — higher, 0.222
- TACAGCAGAGCTCTCTGCTGGC — higher, -0.355
- TAGCGTAGCTGCAGCTTCCCCT — higher, -0.864

Target: NDUFA9
Assay: as above
Conditions: shRNA

Point of comparison: TTGCTGTGTTGTACTACTCGTC, sensor-assay potency score (higher = more potent) -0.266. Against it:
- TTTAACTGTCTTCCAGCCCAAG — lower, -1.24
- TTAACTGCATTAACAATTCCTT — lower, -0.73
- TTGATGACCACATTGCTGTGTT — higher, 0.542
- TACTTTCTCTCCAACAGCCTTA — higher, 0.0635
- TTAAGGAATCTATCCTCTCTTC — lower, -0.535
- TATAGGACCAAACCGATGCATA — lower, -1.43
- TTCAACTCCAGCTTCCTTGGAC — higher, 0.368
- TTATTTCAAAGACTCTTGCTAC — higher, -0.0759
- TGTGTTGTACTACTCGTCGGAT — lower, -0.517
- TGACTGAGGAACGTCCACCTTT — lower, -0.755
- TAGAATCTTTATCTCTCGCGTC — higher, -0.0518

Target: NDUFAB1
Assay: as above
Conditions: shRNA

Point of comparison: ACAACTGTGTAACTCTACCAGG, sensor-assay potency score (higher = more potent) -1.08. Against it:
- TTTACTGAAAGCTTCTCTGGGT — higher, 0.584
- TGTAACTCTACCAGGAACCTGC — higher, 0.262
